Experimental data as given in PubChem BioAssay AID1159580 (chemical genetic matrix, 2015).
About 2,000 (36%) of roughly 5,500 compounds were called active. Inconclusive results (about 18%) are left out. Rule as the data show it: active = normalized growth mostly below about 0.91 (no sharp cut-off); inconclusive = no clear call, values can overlap the other calls; inactive = mostly above about 0.92. This is one part of the list.

Assay: chemical genetic growth profiling, strain panel (AID 1159580);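 also: tested at 20 µM; growth read once vehicle control cultures reached saturation at 30 °C; 1 = growth at the plate median or of vehicle wells; lower values mean less growth of the strain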
Conditions: growth OD

Measured: normalized growth

CCC(=O)OCC(=O)[C@@]1(OC(=O)CC)[C@@H](C)CC2C3CCC4=CC(=O)C=C[C@]4(C)C3(F)[C@@H](O)C[C@@]21C (some centres undefined)
active: S. cerevisiae deletion strains, locus YJR043C, strain POL32, stronger effect = lower value 0.841 | S. cerevisiae deletion strains, locus YLR330W, strain CHS5, stronger effect = lower value 0.898 | S. cerevisiae deletion strains, locus YLR342W, strain FKS1 (second series), stronger effect = lower value 0.741 | S. cerevisiae deletion strains, locus YLR418C, strain cdc73, stronger effect = lower value 0.777 | S. cerevisiae deletion strains, locus YML032C, strain rad52, stronger effect = lower value 0.843 | S. cerevisiae deletion strains, locus YMR223W, strain ubp8, stronger effect = lower value 0.876 | S. cerevisiae deletion strains, locus YNL307C, strain MCK1, stronger effect = lower value 0.835 | S. cerevisiae deletion strains, locus YOR184W, strain ser1, stronger effect = lower value 0.838
inactive: S. cerevisiae deletion strains, locus YJR066W, strain TOR1, stronger effect = lower value 0.989 | S. cerevisiae deletion strains, locus YJR075W, strain HOC1, stronger effect = lower value 0.945 | S. cerevisiae deletion strains, locus YKL009W, strain mrt4, stronger effect = lower value 0.891 | S. cerevisiae deletion strains, locus YKL068W, stronger effect = lower value 0.958 | S. cerevisiae deletion strains, locus YKL085W, strain MDH1 (second series), stronger effect = lower value 0.959 | S. cerevisiae deletion strains, locus YKL085W, strain MDH1, stronger effect = lower value 0.959 | S. cerevisiae deletion strains, locus YKL160W, strain elf1, stronger effect = lower value 1.01 | S. cerevisiae deletion strains, locus YKR001C, strain vps1, stronger effect = lower value 0.916 | S. cerevisiae deletion strains, locus YKR026C, strain gcn3, stronger effect = lower value 0.997 | S. cerevisiae deletion strains, locus YKR091W, strain srl3, stronger effect = lower value 0.997 | S. cerevisiae deletion strains, locus YLL001W, strain dnm1, stronger effect = lower value 1.01 | S. cerevisiae deletion strains, locus YLL026W, stronger effect = lower value 1.01 | S. cerevisiae deletion strains, locus YLL041C, strain sdh2, stronger effect = lower value 0.994 | S. cerevisiae deletion strains, locus YLR027C, strain aat2, stronger effect = lower value 0.999 | S. cerevisiae deletion strains, locus YLR039C, strain RIC1, stronger effect = lower value 0.85 | S. cerevisiae deletion strains, locus YLR058C, strain SHM2, stronger effect = lower value 0.943 | S. cerevisiae deletion strains, locus YLR102C, strain apc9, stronger effect = lower value 0.973 | S. cerevisiae deletion strains, locus YLR113W, strain HOG1, stronger effect = lower value 1.05 | S. cerevisiae deletion strains, locus YLR221C, strain rsa3, stronger effect = lower value 1.01 | S. cerevisiae deletion strains, locus YLR258W, strain gsy2, stronger effect = lower value 0.997 | S. cerevisiae deletion strains, locus YLR262C, strain YPT6 (second series), stronger effect = lower value 1 | S. cerevisiae deletion strains, locus YLR262C, strain YPT6, stronger effect = lower value 0.772 | S. cerevisiae deletion strains, locus YLR268W, strain sec22, stronger effect = lower value 0.915 | S. cerevisiae deletion strains, locus YLR320W, strain mms22, stronger effect = lower value 1.02 | S. cerevisiae deletion strains, locus YLR342W, strain FKS1, stronger effect = lower value 1.01 | S. cerevisiae deletion strains, locus YLR357W, strain rsc2, stronger effect = lower value 1.02 | S. cerevisiae deletion strains, locus YLR370C, strain arc18, stronger effect = lower value 1 | S. cerevisiae deletion strains, locus YLR371W, strain rom2, stronger effect = lower value 0.95 | S. cerevisiae deletion strains, locus YLR384C, strain iki3, stronger effect = lower value 0.998 | S. cerevisiae deletion strains, locus YML016C, strain PPZ1, stronger effect = lower value 0.967 | S. cerevisiae deletion strains, locus YML120C, strain ndi1, stronger effect = lower value 0.995 | S. cerevisiae deletion strains, locus YML124C, strain tub3, stronger effect = lower value 0.953 | S. cerevisiae deletion strains, locus YMR058W, strain fet3, stronger effect = lower value 0.997 | S. cerevisiae deletion strains, locus YMR078C, strain ctf18, stronger effect = lower value 0.925 | S. cerevisiae deletion strains, locus YMR125W, strain sto1, stronger effect = lower value 0.984 | S. cerevisiae deletion strains, locus YMR129W, stronger effect = lower value 0.99 | S. cerevisiae deletion strains, locus YMR205C, strain PFK2, stronger effect = lower value 1.02 | S. cerevisiae deletion strains, locus YMR231W, strain pep5, stronger effect = lower value 1.02 | S. cerevisiae deletion strains, locus YMR307W, strain GAS1, stronger effect = lower value 0.642 | S. cerevisiae deletion strains, locus YNL067W, strain RPL9B, stronger effect = lower value 0.994 | S. cerevisiae deletion strains, locus YNL071W, strain lat1, stronger effect = lower value 0.998 | S. cerevisiae deletion strains, locus YNL128W, strain TEP1, stronger effect = lower value 0.941 | S. cerevisiae deletion strains, locus YNL153C, strain GIM3, stronger effect = lower value 0.945 | S. cerevisiae deletion strains, locus YNL183C, strain NPR1, stronger effect = lower value 0.974 | S. cerevisiae deletion strains, locus YNL209W, strain ssb2, stronger effect = lower value 0.994 | S. cerevisiae deletion strains, locus YNL233W, strain BNI4, stronger effect = lower value 0.902 | S. cerevisiae deletion strains, locus YNL248C, strain rpa49, stronger effect = lower value 0.994 | S. cerevisiae deletion strains, locus YNL250W, strain rad50, stronger effect = lower value 0.907 | S. cerevisiae deletion strains, locus YNL271C, strain bni1, stronger effect = lower value 0.951 | S. cerevisiae deletion strains, locus YNL298W, strain CLA4, stronger effect = lower value 0.942 | S. cerevisiae deletion strains, locus YNL322C, strain KRE1 (second series), stronger effect = lower value 0.982 | S. cerevisiae deletion strains, locus YNR049C, strain mso1, stronger effect = lower value 0.999 | S. cerevisiae deletion strains, locus YNR052C, strain pop2, stronger effect = lower value 0.955 | S. cerevisiae deletion strains, locus YOL012C, strain htz1 1.01 | S. cerevisiae deletion strains, locus YOL147C, strain pex11, stronger effect = lower value 0.958 | S. cerevisiae deletion strains, locus YOR001W, strain rrp6, stronger effect = lower value 0.992 | S. cerevisiae deletion strains, locus YOR061W, strain CKA2, stronger effect = lower value 0.93 | S. cerevisiae deletion strains, locus YOR069W, strain VPS5, stronger effect = lower value 0.973 | S. cerevisiae deletion strains, locus YOR070C, strain gyp1, stronger effect = lower value 1 | S. cerevisiae deletion strains, locus YOR080W, strain dia2, stronger effect = lower value 1.01 | S. cerevisiae deletion strains, locus YOR083W, strain WHI5, stronger effect = lower value 1 | S. cerevisiae deletion strains, locus YOR106W, strain vam3, stronger effect = lower value 0.995 | S. cerevisiae deletion strains, locus YOR136W, strain idh2, stronger effect = lower value 0.981 | S. cerevisiae deletion strains, locus YOR144C, strain elg1, stronger effect = lower value 0.953 | S. cerevisiae deletion strains, locus YOR231W, strain MKK1, stronger effect = lower value 0.994 | S. cerevisiae deletion strains, locus YOR265W, strain rbl2, stronger effect = lower value 1.01 | S. cerevisiae deletion strains, locus YOR270C, strain vph1, stronger effect = lower value 0.887 | S. cerevisiae deletion strains, locus YOR290C, strain snf2, stronger effect = lower value 0.981 | S. cerevisiae deletion strains, locus YOR316C, strain cot1, stronger effect = lower value 0.961 | S. cerevisiae deletion strains, locus YPL051W, strain arl3, stronger effect = lower value 1 | S. cerevisiae deletion strains, locus YPL055C, strain LGE1, stronger effect = lower value 0.853 | S. cerevisiae deletion strains, locus YPL078C, strain atp4, stronger effect = lower value 0.996 | S. cerevisiae deletion strains, locus YPL106C, strain sse1, stronger effect = lower value 1.03 | S. cerevisiae deletion strains, locus YPL240C, strain hsp82, stronger effect = lower value 0.997 | S. cerevisiae deletion strains, locus YPL256C, strain CLN2, stronger effect = lower value 0.998 | S. cerevisiae deletion strains, locus YPR119W, strain clb2, stronger effect = lower value 0.953 | S. cerevisiae deletion strains, locus YPR141C, strain kar3, stronger effect = lower value 0.964 | S. cerevisiae deletion strains, locus YPR163C, strain tif3, stronger effect = lower value 0.942 | S. cerevisiae deletion strains, locus YPR167C, strain met16, stronger effect = lower value 0.936 | S. cerevisiae deletion strains, strain wtn01, stronger effect = lower value 0.959 | S. cerevisiae strains, strain wild type, stronger effect = lower value 0.929
